gsp ag: gsp mutant agonism; gsp mutant cells, cAMP HTRF, 30 min; Potency, µM (titrated, usually from 76.9 µM), inactives show top-dose activation (cAMP increase), hits mostly activators; actives 0.13% (n = 340,000); active = well fitted activation curve with a large enough effect; inconclusive = small, poorly fitted or top-dose-only effect, or another doubt; inactive = no such curve, though single readings can be large or run the other way; cell line not stated here;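 note: phosphodiesterase inhibitor Ro 20-1724 added with compounds to block cAMP breakdown; potency is the fitted concentration of half-maximal effect; nearly all actives have a fitted effect of over 60% in size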
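Cells in DMEM/10% FBS with G418 were pretreated with compounds in DMSO plus […] (300 uM stock) for 30 min at 37C. cAMP was measured by HTRF (cAMP-d2 plus anti-cAMP antibody-K) after 30 min at room temperature.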
RXFP1 ag: agonists of human relaxin receptor RXFP1; Q9HBX9; HEK293T-RXFP1 cAMP TR-FRET, 30 min; response scale: percent of porcine relaxin response, buffer zero; Potency, µM (series often up to 57.5 µM), for inactives: top-dose activation, most hits filed as activators; AID 2676; actives 0.3% (n = 370,000); note: potency is the fitted concentration of half-maximal effect; % is set by controls: 0 for no effect and ±100 for the full control effect; nearly all actives have a fitted effect of over 60% in size
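cAMP rise read by TR-FRET after 30 min, 37C compound exposure (up to 58 uM) in RXFP1-transfected HEK293 cells with Ro 20174 present. EC50 from Hill-equation fits, with 29 nM porcine relaxin as 100% and buffer as basal.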
RXFP1 antag: blocks the human relaxin receptor RXFP1; Q9HBX9; HEK293-RXFP1, relaxin-stimulated cAMP HTRF, 30 min; stronger effect = lower value; activity change, negative = inhibition, % at 57.5 µM; actives 0.59% (n = 350,000);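 active = activity change of -60% or lower, but not beyond a set lower limit; inconclusive = change between -60% and -40%, or beyond the set limit; inactive = change above -40%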; note: % is set by controls: 0 for no effect and ±100 for the full control effect
PTHR1 ag: activates the human parathyroid hormone receptor PTHR1; Q03431; HEK293 GP2 PTHR1 cells, GloSensor cAMP luminescence, 1 h; Potency, µM (top dose mostly 115 µM), for inactives: top-dose activation, most hits filed as activators; actives 0.075% (n = 410,000); AID 743266; note: potency is the fitted concentration of half-maximal effect; nearly all actives have a fitted effect of over 55% in size
Target sequence (Q03431 whole entry, looked up): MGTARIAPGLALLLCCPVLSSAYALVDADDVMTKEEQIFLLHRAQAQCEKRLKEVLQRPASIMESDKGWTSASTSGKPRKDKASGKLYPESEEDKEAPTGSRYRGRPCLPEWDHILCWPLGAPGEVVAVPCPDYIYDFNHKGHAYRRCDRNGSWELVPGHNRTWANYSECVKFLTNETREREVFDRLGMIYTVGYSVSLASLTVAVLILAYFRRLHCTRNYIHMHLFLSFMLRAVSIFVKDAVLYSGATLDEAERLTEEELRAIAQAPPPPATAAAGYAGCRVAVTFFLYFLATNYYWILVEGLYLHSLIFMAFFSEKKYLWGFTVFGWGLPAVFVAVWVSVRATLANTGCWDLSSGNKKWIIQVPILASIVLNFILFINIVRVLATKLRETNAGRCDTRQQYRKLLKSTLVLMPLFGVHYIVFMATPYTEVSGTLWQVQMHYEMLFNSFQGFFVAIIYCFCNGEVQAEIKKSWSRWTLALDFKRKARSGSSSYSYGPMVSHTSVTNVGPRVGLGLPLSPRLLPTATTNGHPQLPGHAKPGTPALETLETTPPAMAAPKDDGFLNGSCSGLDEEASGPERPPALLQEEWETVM
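HEK-293-derived GP2 cells expressing PTHR1 and a GloSensor cAMP reporter, 3,000/well, plated overnight, given luciferin plus IBMX (each 0.5 mM as added) for 1 h at 37 °C, then compound for 1 h at 37 °C. Luminescence was read after 15 min at room temperature.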
gsp antag: antagonizes gsp, the McCune-Albright syndrome mutation. Potency, µM (titrated, usually from 76.9 µM), for the others: at the highest dose activity change, negative = inhibition, actives largely listed as inhibitors. actives 0.4% (n = 340,000). gsp-mutant cells, cAMP HTRF, 30 min. AID 624288; calls by dose curve; cell line not stated here;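 note: intracellular cAMP measured with PDE inhibitor Ro 20-1724 present during compound exposure; potency is the fitted concentration of half-maximal effect; % is set by controls: 0 for no effect and ±100 for the full control effect; nearly all actives have a fitted effect of over 65% in size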
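HTRF cAMP read-out (cAMP-d2 plus anti-cAMP antibody-K in lysis buffer, 30 min RT). Before lysis, cells are exposed to compounds with […] for 30 min at 37C in DPBS containing Ca/Mg, BSA and Tween 20.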
The depositor's hits bear a star; i = inactive; ? = inconclusive; nt = no result given; [ ] = another dose, or the depositor's remark. In the library only some 1% were active in any assay of this set; here they are far more common. Unless noted, calls come from the whole dose curve; as a rule, active = well fitted curve in the direction sought with a large enough effect; inconclusive = small, poorly fitted or top-dose-only effect, or another doubt; inactive = no such curve, though single readings can be large; an effect the other way counts as inactive or inconclusive.

SMILES | gsp ag | RXFP1 ag | RXFP1 antag | PTHR1 ag | gsp antag
CCn1c(CNc2cccc(C(F)(F)F)c2)n[nH]c1=S | -4% | -1% | -110* | -13% | 2%
COc1ccc(-c2ocnc2C(=O)N2CCN(C(=O)C(c3ccccc3)c3ccccc3)CC2)cc1 | -8%[15.4 µM] | 4% | -5 | i | 25µM*
O=C(O)Cc1ccc2c(c1)C(=O)c1ccccc1CO2 | nt | nt | -22 | nt | nt
CC(C)c1nc(N2CCOCC2)c(C#N)c2c1CCC2 | 0% | -1% | -18 | -26% | 35µM*
Cn1c(=O)c2c(nc(CCC3CCCC3)n2C)n(C)c1=O | 11µM* | nt | 5 | i | 23%
O=C(O)CCCC[P+](c1ccccc1)(c1ccccc1)c1ccccc1 | nt | nt | 4 | nt | nt
CC(=O)c1cccc(NC(=O)Nc2ccc3c(c2)N(C)C(=O)CS3)c1 | -6% | 1% | -72* | -41%[57.5 µM] | ?
Cc1ccccc1C(=O)Nc1scc(-c2ccc(Br)cc2)c1C(=O)O | 6%[15.4 µM] | nt | 0 | i | 40µM*
O=S(=O)(c1ccccc1)[C@@]1(c2ccc(Br)cc2)C[C@@H]2ON=C(c3ccccc3)[C@@H]2C1 | nt | 0% | nt | i | 11µM*
Cc1[nH]c(=S)[nH]c(=O)c1Cc1ccccc1 | 20% | -1% | -63* | i | 0%
Cc1ccc(/C=C/c2onc(C)c2S(=O)(=O)N2CCC(C(=O)Nc3cccc(C#N)c3)CC2)cc1 | nt | -1% | nt | -21% | nt
CCOC(=O)c1cc(-c2ccccc2)sc1NC(=O)CN1C(=O)c2ccccc2C1=O | -4% | nt | -3 | i | -6%
O=C(NN=C1CCC(=NNC(=O)c2ccccn2)CC1)c1ccccn1 | 32%[15.4 µM] | 0% | -13 | -13% | 2%
COCCn1c(CN2CCN(C(=O)c3ccco3)CC2)nc2c1c(=O)n(C)c(=O)n2C | 18µM* | 29% | 20 | -46% | -5%
COc1ccc2c(c1)[nH]c1c(N3CCN(Cc4ccc5c(c4)OCO5)CC3)ncnc12 | -68% | -2% | -13 | -31% | 40µM*
CC(NC(CCc1ccccc1)C(=O)O)C(=O)N1C(=O)N(C)CC1C(=O)O (centres undefined) | nt | nt | 7 | nt | nt
CCOc1ccc(-c2c(C(=O)N/N=C/c3c[nH]c4ccccc34)nnn2-c2nonc2N)cc1 | ? | -2% | -10 | ? | 25µM*
COc1ccc(NC(=O)c2c(NCc3ccc(OC)c(OC)c3OC)sc3c2CCC3)c(OC)c1 | nt | 1% | -21 | i | nt
N#C/C(=C(/O)c1ccccc1F)c1nc2cc(C(F)(F)F)ccc2s1 | 24% | 0% | -7 | -49% | ?
CC(=O)N1CCc2c(sc(NC(=O)CSc3ccc(F)cc3)c2-c2nc3ccccc3s2)C1 | nt | 9% | -3 | i | nt
Cc1nn(CCc2nn[nH]n2)c2nc(-c3ccc(C4CCCCC4)cc3)cc(C(F)(F)F)c12 | 15%[15.4 µM] | 0% | -18 | -18% | 11µM*
CN(C)S(=O)(=O)c1ccc(-c2csc(N/N=C/c3ccco3)n2)cc1 | -20%[15.4 µM] | 0% | -72* | -31% | 32µM*
CC(C)(C)NC(=O)C(c1ccncc1)N(C(=O)Cn1nnc(-c2ccc(F)cc2)n1)c1cccc(F)c1 (centres undefined) | ? | 1% | 3 | 10µM* | -21%
O=[N+]([O-])c1ccc(O)c(C=Nc2cccc3ncccc23)c1 | ? | -2% | -3 | -6% | -19%
CCOC(=O)c1c(Nc2ccc(O)cc2)nnc(-c2ccccc2)c1-c1ccccc1 | nt | 3% | nt | i | nt
COc1ccc(-c2onc(C)c2C)cc1S(=O)(=O)NCc1ccc(C)o1 | nt | 1% | -15 | i | nt
CCOC(=O)N1CCN(CC(=O)c2ccc(O)cc2O)CC1 | 3% | 0% | 9 | -2% | 11µM*
C=C1C(=O)C23CCC4C(C)(C(=O)OC)CCCC4(C)C2CCC1(O)C3 (centres undefined) | 9% | nt | -92* | -94% | 7%
COC(=O)c1cc(NC(=O)Nc2cccc(Cl)c2)ccc1Cl | -4% | 1% | 5 | -93% | 25µM*
Cc1cc(C)c(C#N)c(SCc2ccccc2)n1 | -19% | -1% | -21 | i | -10%
